Test results taken from PubChem BioAssay (NCATS).
Inconclusive results are not listed. The source made the active and inactive calls. The call rests on the fitted dose curve.

Experiment: qHTS Assay for Lipid Storage Modulators (AID 1519); on activity change, negative = inhibition: on the % scale 0 is the no-effect control and ±100 the full control effect
Settings: Drosophila S3 cells, BODIPY lipid droplet/cell ratio, laser cytometry, cells loaded with oleic acid
Procedure, shortened: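 Cells seeded at 5,000 per well were treated with compounds over a concentration series and loaded with oleic acid (400 uM, as added). Lipid droplet fluorescence (488 nm excitation, 500-530 nm channel) was read by laser-scanning cytometry and normalized to 20 uM Triacsin C.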

[1] = measured here: cell count channel max response
[2] = measured here: lipid channel max response

| Structure (SMILES) | activity change, negative = inhibition (at 57.5 µM (top of the series)) | max response [1] [%] | max response [2] [%] | activity change, negative = inhibition (at 25.7 µM (top of the series)) |
| --- | --- | --- | --- | --- |
| NS(=O)(=O)c1cc(C2(O)NC(=O)c3ccccc32)ccc1Cl (configuration not stated) | 3.99% (inactive) | 20 | 27 |  |
| CN1CCCN=C1COC(=O)C(O)(c1ccccc1)C1CCCCC1 (configuration not stated) | 5.7% (inactive) | 7.14 | 15.3 |  |
| CCOC(N)=O | 5.36% (inactive) | 18.8 | 25.8 |  |
| CC[N+](C)(CC)CCOC(=O)C1c2ccccc2Oc2ccccc21 |  | -9.32 | -11.4 | -1.37% (inactive) |
| CN/C(=C\[N+](=O)[O-])NCCSCc1csc(CN(C)C)n1 |  | -17.1 | -17.9 | -0.861% (inactive) |
| CC[N+](CC)(CC(=O)Nc1c(C)cccc1C)Cc1ccccc1 |  | -6.23 | -4.81 | -1.02% (inactive) |
| CC(=O)Oc1cccc(O)c1 | 7.58% (inactive) | 7.77 | 18.4 |  |
| C[N+](C)(C)CC[N+]1(C)Cc2c(Cl)c(Cl)c(Cl)c(Cl)c2C1 | 0.877% (inactive) | -22.8 | -20.9 |  |
| Cc1cc(O)cc(C)c1Cl | 11.1% (inactive) | -12.4 | 1.81 |  |
| NC(=O)c1ccc([N+](=O)[O-])cc1Cl | -1.34% (inactive) | -11.1 | -9.4 |  |
| CN[C@@H]1[C@H](O)[C@H](NC)[C@H]2O[C@@]3(O)C(=O)C[C@@H](C)O[C@H]3O[C@@H]2[C@H]1O | -5.49% (inactive) | 7.5 | 3.08 |  |
| C/C=C/C(=O)N(CC)c1ccccc1C | 9.1% (inactive) | 2.55 | 11.8 |  |
| CCN(CC)CCc1nc(-c2ccccc2)no1 |  | -16 | -19.5 | -4.73% (inactive) |
| C1CCN2C[C@@H]3C[C@@H](CN4CCCC[C@@H]34)[C@H]2C1 | 2.67% (inactive) | 14.6 | 18.3 |  |
